Measured values as given in publication PMC5540273 (PLoS ONE, 2017).

Columns and labels:
CTK = system: T1, CTK
T1 construct: gene MATK

DCAMKL1 = system: T2, DCAMKL1
T2 construct: gene DCLK1

DCAMKL3 = system: T3, DCAMKL3
T3 construct: gene DCLK3

DLK = system: T4, DLK
T4 construct: gene MAP3K12
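Also: kd values determined as follow-up on hits from a single-replicate KINOMEscan panel screen.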

Q: Cc1cccc(-c2nc(Nc3ccc4[nH]nnc4c3)c3ccccc3n2)n1 [GW867587] was tested. Which Kd (CSNK2A1) did it give?
A: 0.77 µM

Q: O=C(Nc1ccccc1)Nc1ccc(Oc2ccc3nccn3n2)cc1 was tested. Which Kd (CTK) did it give?
A: > 10 µM

Q: With COC(=O)c1cccc(NC(=O)NCCNc2ccnc(Nc3ccc(F)cc3)n2)c1 [GSK1379883] as the compound, how does the Kd (DCAMKL1) read?
A: > 10 µM

Q: Which Kd (DCAMKL3) does the source give for C[C@@H]1CCN(C(=O)CO)C[C@@H]1N(C)c1ncnc2[nH]ccc12 here?
A: 0.24 µM

Q: Which Kd (DLK) does the source give for Clc1ccc(-c2cc(-c3c[nH]nc3-c3ccccn3)ccn2)cc1 [GW681251] here?
A: > 10 µM

Q: CSc1nn2c(=O)cc(N3CCOCC3)nc2n1Cc1cccc(Cl)c1Cl [GSK2347225] was tested. Which Kd (DLK) did it give?
A: > 10 µM
